This note sets out measurements from article PMC7862700, “An all-to-all approach to the identification of sequence-specific readers for epigenetic DNA modifications on cytosine”.

Common to all, as to experiment: DAPPL (digital affinity profiling via proximity ligation, sequencing); 10 mM Tris-HCl pH 7.5, 50 mM NaCl, 1 mM DTT, 4% glycerol, room temperature, 30 min; GST-TFs on glutathione beads, 16-mer random dsDNA library, 0.1% formaldehyde crosslink after washing; high values mean tight binding
The target of one assay is T1, FEV (Homo sapiens, UniProt Q99581 1-238).
T1 sequence: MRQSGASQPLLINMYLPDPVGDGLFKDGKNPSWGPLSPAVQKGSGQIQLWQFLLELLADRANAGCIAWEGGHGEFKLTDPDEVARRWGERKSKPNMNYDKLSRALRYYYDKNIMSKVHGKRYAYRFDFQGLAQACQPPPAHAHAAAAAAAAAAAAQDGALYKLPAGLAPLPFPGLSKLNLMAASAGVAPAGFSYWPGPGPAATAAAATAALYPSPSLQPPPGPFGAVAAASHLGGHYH
The following applies: protein: recombinant; tags: N-terminal GST; dsDNA, one strand shown. An outline of the steps:
(§1)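 A tag-only sample was pooled with DNA-barcoded human transcription factors that had been expressed in yeast as GST fusions and captured on glutathione beads. The pools were incubated for 30 min at room temperature with 200 nmole of a random double-stranded 16-mer DNA library in Tris/NaCl/DTT/glycerol buffer, then washed, crosslinked with 0.1% formaldehyde, proximity-ligated (BsaI/T4 ligase, 1 h, 37 °C), PCR-amplified and sequenced on an Illumina NextSeq500. Binding signal is each hexamer's read frequency for a factor divided by its frequency for the tag-only sample.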

The next assay has as its target ETV5 (Homo sapiens, UniProt P41161 1-510). The settings on record: protein: recombinant; tags: N-terminal GST; dsDNA, one strand shown. An outline of the steps: as §1
A further assay has as its target HSF1 (Homo sapiens, UniProt Q00613 1-529). The settings on record: protein: recombinant; tags: N-terminal GST; chain copies: 3; dsDNA, one strand shown. An outline of the steps:
as §1

The target in the next assay is T2, SPIC (Homo sapiens, UniProt Q8N5J4 1-248).
T2 sequence: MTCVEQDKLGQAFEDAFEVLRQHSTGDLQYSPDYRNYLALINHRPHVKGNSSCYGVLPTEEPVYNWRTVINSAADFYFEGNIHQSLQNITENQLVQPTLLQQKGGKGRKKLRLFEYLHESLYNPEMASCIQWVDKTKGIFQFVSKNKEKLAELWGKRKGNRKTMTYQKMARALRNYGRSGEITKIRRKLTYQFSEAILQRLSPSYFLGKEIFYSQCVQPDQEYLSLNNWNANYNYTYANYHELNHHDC
The settings on record: protein: recombinant; tags: N-terminal GST; dsDNA, one strand shown. An outline of the steps: as §1

A further assay deals with ELF4 (Homo sapiens, UniProt Q99607 1-663). The settings on record: protein: recombinant; tags: N-terminal GST; dsDNA, one strand shown. An outline of the steps: as §1
Chain of ELF4 (Q99607 whole entry): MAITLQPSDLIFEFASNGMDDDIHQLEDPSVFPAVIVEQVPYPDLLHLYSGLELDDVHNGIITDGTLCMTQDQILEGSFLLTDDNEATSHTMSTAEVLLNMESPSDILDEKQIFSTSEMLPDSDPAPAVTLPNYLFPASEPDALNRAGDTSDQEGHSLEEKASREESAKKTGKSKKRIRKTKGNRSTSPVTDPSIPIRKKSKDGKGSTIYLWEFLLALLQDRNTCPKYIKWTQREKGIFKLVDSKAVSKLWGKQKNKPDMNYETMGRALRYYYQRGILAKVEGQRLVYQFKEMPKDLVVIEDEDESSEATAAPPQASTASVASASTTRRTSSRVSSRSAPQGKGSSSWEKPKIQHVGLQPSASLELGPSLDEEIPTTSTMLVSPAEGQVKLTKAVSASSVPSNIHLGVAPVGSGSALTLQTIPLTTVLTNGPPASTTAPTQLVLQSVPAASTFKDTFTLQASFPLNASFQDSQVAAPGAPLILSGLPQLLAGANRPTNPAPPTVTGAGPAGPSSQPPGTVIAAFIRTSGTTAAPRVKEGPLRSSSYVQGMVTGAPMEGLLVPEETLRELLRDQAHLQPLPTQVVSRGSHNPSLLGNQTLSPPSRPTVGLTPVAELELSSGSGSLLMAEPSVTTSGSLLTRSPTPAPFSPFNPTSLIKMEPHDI
A further assay concerns the target T3, ELK4 (Homo sapiens, UniProt P28324-2 1-405).
T3 sequence: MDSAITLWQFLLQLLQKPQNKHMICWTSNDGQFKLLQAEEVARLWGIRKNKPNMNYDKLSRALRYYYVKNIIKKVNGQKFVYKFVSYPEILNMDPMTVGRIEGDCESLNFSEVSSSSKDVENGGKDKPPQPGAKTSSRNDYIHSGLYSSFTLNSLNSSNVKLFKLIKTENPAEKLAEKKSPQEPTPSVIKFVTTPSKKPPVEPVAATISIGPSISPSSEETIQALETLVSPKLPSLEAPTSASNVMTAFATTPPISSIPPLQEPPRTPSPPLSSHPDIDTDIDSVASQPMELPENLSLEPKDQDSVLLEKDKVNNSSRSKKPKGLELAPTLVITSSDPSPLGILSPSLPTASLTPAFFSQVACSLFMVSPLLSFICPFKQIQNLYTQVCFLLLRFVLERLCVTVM
The settings on record: protein: recombinant; tags: N-terminal GST; dsDNA, one strand shown. Summed up:
as §1

The target in the next assay is T4, ETV2 (Homo sapiens, UniProt O00321 1-342).
T4 sequence: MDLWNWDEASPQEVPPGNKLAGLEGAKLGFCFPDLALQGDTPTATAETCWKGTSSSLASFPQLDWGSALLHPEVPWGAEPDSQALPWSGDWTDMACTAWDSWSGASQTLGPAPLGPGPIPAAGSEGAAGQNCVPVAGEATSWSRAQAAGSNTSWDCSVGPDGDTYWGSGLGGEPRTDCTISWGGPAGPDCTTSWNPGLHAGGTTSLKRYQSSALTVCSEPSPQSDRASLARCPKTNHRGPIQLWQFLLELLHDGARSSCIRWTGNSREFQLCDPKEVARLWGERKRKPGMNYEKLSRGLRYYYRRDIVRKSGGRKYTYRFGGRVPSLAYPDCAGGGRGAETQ
The settings on record: protein: recombinant; tags: N-terminal GST; dsDNA, one strand shown. Summed up:
as §1

In another assay the target is T5, ELF3 (Homo sapiens, UniProt P78545 1-371).
T5 sequence: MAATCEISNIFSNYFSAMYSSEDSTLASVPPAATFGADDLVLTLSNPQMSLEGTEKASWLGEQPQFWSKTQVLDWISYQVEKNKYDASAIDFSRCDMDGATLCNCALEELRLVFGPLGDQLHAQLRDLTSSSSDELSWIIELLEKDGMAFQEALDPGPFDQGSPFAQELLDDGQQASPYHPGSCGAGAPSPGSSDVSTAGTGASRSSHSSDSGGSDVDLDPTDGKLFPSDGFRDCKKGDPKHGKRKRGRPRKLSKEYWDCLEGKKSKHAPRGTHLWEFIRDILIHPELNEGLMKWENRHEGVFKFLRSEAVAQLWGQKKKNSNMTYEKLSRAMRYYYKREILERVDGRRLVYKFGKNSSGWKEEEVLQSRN
The following applies: protein: recombinant; tags: N-terminal GST; dsDNA, one strand shown. Summed up:
as §1

The next assay addresses CRX (Homo sapiens, UniProt O43186 1-299). The following applies: protein: recombinant; tags: N-terminal GST; dsDNA, one strand shown. An outline of the steps: as §1
The target of another assay is ETV1 (Homo sapiens, UniProt P50549 1-477). The following applies: protein: recombinant; tags: N-terminal GST; dsDNA, one strand shown. Summed up: as §1
Chain of ETV1 (P50549 whole entry): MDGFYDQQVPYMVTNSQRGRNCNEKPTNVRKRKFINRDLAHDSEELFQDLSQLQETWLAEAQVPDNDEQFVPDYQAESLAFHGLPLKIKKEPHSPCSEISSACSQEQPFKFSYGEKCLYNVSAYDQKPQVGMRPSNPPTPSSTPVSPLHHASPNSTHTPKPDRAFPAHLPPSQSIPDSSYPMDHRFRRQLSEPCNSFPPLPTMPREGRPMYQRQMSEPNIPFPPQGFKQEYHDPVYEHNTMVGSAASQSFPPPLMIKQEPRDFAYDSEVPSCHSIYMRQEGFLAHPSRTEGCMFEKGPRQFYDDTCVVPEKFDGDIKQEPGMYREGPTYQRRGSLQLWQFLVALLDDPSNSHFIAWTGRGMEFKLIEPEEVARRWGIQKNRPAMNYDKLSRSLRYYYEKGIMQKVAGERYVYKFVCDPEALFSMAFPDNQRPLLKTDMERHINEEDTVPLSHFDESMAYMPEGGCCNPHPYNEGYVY
A further assay concerns the target T6, ERF (Homo sapiens, UniProt P50548 1-548).
T6 sequence: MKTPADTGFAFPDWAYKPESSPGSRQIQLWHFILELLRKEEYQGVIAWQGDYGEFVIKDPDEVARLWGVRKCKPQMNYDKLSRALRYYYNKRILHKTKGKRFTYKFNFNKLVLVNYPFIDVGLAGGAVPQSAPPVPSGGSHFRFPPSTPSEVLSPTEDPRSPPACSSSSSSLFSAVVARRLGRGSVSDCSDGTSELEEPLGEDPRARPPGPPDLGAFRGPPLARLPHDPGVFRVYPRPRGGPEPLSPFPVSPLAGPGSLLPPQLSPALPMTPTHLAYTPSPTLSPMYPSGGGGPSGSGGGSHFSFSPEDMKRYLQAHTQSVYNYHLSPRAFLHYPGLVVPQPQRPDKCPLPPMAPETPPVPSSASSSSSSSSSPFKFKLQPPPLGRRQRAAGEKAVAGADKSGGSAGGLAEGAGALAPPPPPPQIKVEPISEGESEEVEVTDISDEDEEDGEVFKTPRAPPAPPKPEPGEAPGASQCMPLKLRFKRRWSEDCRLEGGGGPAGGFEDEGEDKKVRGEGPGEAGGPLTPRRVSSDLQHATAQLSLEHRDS
The settings on record: protein: recombinant; tags: N-terminal GST; dsDNA, one strand shown. Summed up:
as §1

A further assay addresses T7, ETV3L (Homo sapiens, UniProt Q6ZN32 1-361).
T7 sequence: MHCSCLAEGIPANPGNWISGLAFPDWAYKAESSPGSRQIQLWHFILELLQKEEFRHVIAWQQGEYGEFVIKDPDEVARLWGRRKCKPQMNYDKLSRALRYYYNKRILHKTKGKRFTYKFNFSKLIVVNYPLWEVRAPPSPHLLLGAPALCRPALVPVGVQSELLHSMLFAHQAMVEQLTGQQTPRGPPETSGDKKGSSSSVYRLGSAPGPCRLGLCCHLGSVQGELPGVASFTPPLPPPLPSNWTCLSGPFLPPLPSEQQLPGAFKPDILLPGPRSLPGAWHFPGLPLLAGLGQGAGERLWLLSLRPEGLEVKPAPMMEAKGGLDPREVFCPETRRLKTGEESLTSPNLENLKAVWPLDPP
The following applies: protein: recombinant; tags: N-terminal GST; dsDNA, one strand shown. Summed up:
as §1

Another assay concerns the target T8, ETS2 (Homo sapiens, UniProt P15036 1-469).
T8 sequence: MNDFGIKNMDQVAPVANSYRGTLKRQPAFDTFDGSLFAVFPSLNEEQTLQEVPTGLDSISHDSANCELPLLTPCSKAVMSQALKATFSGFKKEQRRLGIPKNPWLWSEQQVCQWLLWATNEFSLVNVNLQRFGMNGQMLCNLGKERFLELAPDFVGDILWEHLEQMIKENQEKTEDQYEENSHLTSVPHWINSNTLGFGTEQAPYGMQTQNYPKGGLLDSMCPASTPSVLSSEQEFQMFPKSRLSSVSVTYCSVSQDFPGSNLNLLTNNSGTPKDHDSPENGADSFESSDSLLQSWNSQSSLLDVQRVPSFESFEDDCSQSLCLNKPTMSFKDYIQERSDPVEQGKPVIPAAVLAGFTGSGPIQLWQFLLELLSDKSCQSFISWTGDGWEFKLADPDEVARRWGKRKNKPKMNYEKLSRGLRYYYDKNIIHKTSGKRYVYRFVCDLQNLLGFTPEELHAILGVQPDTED
The settings on record: protein: recombinant; tags: N-terminal GST; dsDNA, one strand shown. An outline of the steps:
as §1

The target of another assay is T9, SPDEF (Homo sapiens, UniProt O95238 1-335).
T9 sequence: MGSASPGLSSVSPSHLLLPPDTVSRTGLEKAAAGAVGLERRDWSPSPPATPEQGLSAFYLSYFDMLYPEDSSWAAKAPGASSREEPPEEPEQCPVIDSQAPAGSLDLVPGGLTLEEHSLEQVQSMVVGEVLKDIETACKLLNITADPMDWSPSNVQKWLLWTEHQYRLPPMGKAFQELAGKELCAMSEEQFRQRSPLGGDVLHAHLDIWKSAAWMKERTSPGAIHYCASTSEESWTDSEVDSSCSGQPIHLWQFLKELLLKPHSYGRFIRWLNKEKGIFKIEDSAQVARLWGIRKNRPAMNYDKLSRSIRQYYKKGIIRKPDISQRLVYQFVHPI
The settings on record: protein: recombinant; tags: N-terminal GST; dsDNA, one strand shown. Summed up: as §1

Another assay has as its target T10, ETV7 (Homo sapiens, UniProt Q9Y603 1-341).
T10 sequence: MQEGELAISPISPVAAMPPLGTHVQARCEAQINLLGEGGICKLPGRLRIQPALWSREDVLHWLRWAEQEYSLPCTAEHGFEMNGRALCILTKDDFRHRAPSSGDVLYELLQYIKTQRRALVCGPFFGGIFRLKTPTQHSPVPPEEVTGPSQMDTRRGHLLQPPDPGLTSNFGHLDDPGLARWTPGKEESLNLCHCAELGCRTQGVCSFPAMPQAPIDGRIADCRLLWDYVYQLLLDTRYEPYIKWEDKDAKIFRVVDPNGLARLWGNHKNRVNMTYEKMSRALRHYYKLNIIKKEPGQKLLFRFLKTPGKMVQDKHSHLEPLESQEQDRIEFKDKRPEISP
The settings on record: protein: recombinant; tags: N-terminal GST; dsDNA, one strand shown. Summed up: as §1

The target in the next assay is T11, ELF5 (Homo sapiens, UniProt Q9UKW6-2 1-255).
T11 sequence: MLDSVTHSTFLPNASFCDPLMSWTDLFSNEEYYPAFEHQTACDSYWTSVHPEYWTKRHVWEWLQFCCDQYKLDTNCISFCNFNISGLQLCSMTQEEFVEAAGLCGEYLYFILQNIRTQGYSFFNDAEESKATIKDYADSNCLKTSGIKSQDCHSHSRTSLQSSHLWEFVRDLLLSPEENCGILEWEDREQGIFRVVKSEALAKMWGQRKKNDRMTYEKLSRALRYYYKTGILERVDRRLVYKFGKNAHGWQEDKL
The following applies: protein: recombinant; tags: N-terminal GST; dsDNA, one strand shown. Summed up: as §1

A further assay addresses T12, ETV3 (Homo sapiens, UniProt P41162-2 1-143).
T12 sequence: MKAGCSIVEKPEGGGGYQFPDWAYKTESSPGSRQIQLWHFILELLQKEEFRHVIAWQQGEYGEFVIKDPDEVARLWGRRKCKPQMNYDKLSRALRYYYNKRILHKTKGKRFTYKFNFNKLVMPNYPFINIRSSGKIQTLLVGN
The settings on record: protein: recombinant; tags: N-terminal GST; dsDNA, one strand shown. An outline of the steps: as §1

The target in the next assay is ETV6 (Homo sapiens, UniProt P41212 1-452). The following applies: protein: recombinant; tags: N-terminal GST; dsDNA, one strand shown. An outline of the steps:
as §1

Chain of ETV5 (P41161 whole entry): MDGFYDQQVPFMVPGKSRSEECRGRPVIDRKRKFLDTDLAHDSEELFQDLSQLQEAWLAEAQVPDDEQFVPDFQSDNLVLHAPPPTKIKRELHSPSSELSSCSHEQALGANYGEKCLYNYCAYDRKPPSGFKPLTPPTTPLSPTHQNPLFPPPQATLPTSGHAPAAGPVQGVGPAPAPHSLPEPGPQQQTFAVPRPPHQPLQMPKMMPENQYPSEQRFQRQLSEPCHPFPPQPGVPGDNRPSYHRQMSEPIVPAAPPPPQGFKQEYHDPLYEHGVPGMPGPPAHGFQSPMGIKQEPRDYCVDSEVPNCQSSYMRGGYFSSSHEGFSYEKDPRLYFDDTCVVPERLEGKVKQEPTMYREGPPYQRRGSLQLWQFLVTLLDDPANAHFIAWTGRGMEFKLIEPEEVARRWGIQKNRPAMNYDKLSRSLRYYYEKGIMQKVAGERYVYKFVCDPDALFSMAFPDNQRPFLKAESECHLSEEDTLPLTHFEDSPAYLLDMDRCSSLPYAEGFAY
Chain of HSF1 (Q00613 whole entry): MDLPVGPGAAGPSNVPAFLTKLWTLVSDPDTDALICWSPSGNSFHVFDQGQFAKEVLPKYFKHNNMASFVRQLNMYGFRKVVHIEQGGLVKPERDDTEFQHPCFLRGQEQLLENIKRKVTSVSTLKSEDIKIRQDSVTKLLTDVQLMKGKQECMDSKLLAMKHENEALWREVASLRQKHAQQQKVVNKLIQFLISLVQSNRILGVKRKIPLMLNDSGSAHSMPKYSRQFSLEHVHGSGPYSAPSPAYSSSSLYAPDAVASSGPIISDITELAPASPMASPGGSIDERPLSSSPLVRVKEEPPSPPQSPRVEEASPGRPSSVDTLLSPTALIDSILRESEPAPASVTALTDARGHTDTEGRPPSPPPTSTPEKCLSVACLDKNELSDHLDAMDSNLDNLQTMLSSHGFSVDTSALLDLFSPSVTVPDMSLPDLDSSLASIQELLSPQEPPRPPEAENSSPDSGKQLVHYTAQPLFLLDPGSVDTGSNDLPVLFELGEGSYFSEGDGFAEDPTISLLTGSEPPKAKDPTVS
Chain of ETV6 (P41212 whole entry): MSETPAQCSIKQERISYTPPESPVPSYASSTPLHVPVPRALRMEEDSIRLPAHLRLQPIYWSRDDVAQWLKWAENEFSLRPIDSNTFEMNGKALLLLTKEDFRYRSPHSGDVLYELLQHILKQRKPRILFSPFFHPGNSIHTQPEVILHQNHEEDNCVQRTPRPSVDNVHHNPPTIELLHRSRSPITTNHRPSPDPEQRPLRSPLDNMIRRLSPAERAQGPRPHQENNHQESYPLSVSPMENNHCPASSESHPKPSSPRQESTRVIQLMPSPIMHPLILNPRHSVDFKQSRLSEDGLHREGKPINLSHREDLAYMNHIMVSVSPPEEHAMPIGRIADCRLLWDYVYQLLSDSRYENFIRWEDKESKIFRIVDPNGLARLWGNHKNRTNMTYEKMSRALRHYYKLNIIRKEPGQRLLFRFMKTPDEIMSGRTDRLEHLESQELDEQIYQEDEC
Chain of CRX (O43186 whole entry): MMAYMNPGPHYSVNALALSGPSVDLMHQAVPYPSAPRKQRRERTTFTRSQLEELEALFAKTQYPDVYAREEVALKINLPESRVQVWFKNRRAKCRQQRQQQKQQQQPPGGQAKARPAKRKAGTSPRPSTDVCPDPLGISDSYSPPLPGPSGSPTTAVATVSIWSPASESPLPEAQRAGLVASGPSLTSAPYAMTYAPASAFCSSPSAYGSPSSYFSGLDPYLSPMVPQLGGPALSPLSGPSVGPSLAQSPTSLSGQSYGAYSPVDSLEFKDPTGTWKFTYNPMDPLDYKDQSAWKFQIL

Regarding AATGCA, the binding signal with FEV is 1.31 fold enrichment (6-mer frequency, TF over GST control); with ETV5, 1.29 fold enrichment (6-mer frequency, TF over GST control); in the assay with HSF1, 1.11 fold enrichment (6-mer frequency, TF over GST control); with SPIC, 1.28 fold enrichment (6-mer frequency, TF over GST control); with ELF4, 1.3 fold enrichment (6-mer frequency, TF over GST control); with ELK4, 1.31 fold enrichment (6-mer frequency, TF over GST control). In addition, the binding signal is 1.25 fold enrichment (6-mer frequency, TF over GST control) with ETV2; 1.33 fold enrichment (6-mer frequency, TF over GST control) with ELF3; 1.14 fold enrichment (6-mer frequency, TF over GST control) with CRX; 1.25 fold enrichment (6-mer frequency, TF over GST control) in the assay with ETV1; 1.3 fold enrichment (6-mer frequency, TF over GST control) in the assay with ERF; 1.28 fold enrichment (6-mer frequency, TF over GST control) with ETV3L. Besides, the binding signal in the assay with ETS2 is 1.28 fold enrichment (6-mer frequency, TF over GST control); with SPDEF it was 1.23 fold enrichment (6-mer frequency, TF over GST control); in the assay with ETV7 it was 1.3 fold enrichment (6-mer frequency, TF over GST control); with ELF5, 1.31 fold enrichment (6-mer frequency, TF over GST control); with ETV3, 1.25 fold enrichment (6-mer frequency, TF over GST control); with ETV6, 1.37 fold enrichment (6-mer frequency, TF over GST control).
